# Laboratory results from ChEMBL document CHEMBL1157539, “Thousands of chemical starting points for antimalarial lead identification” (Nature, 2010).
# Test system: HepG2
# Assay: GSK_TCMDC: Percent inhibition of human HepG2 cell line. Test compounds present at 10uM.
# Format: functional
row,Structure (SMILES),Inhibition
1,CN(N=Cc1ccccc1)C(=N)NCCCC#Cc1cccc(CN2CCCC2)c1,16%
2,COCCNCc1cccc(-c2ccc3nccc(Nc4cc(O)ccc4C)c3c2)c1,0%
3,O=C(NCCN1CCCCC1)c1ccc(Nc2nccc(Nc3ccc(Oc4ccccc4)cc3)n2)cc1,58%
4,COc1cc(C(=O)NCCCN2CCN(c3cccc(Cl)c3)CC2)ccc1-c1nc2cc(Cl)c(F)cc2[nH]1,15%
5,O=C(O)C(F)(F)F.OCCN1CCN(Cc2cccc(-c3cccc(-c4nc5cc(F)ccc5[nH]4)c3)c2)CC1,41%
6,CC(Nc1ncc(-c2ccsc2)c(-c2nccs2)n1)c1ccc2c(c1)OCCO2 (centres undefined),14%
7,COc1cc(NC(=O)Nc2cccc3ccccc23)c(OC)cc1Cl,0%
8,COc1ccc(CNC2Cc3ccccc3C2)cc1-c1ccc(S(=O)(=O)NCc2ccccc2)s1.O=C(O)C(F)(F)F,22%
9,Fc1ccc(-c2oc(C3CCN(CCc4ccc(-c5noc(=S)[nH]5)cc4)CC3)nc2COCC(F)(F)F)cc1,5%
10,O=C(Nc1cc(Cl)ccc1O)c1cc(-c2ccccc2O)no1,0%
11,NC(=O)c1ccccc1OCC(=O)Nc1ccc(-c2cccc(-c3nc4cc(C(F)(F)F)ccc4[nH]3)c2)cc1,51%
12,CCC(O)(C#Cc1c(C)nc(N)nc1N)CC,63%
13,CCn1c(Sc2ccc(C#N)c([N+](=O)[O-])c2)nnc1-c1ccc(OC)cc1,0%
14,Cc1cc(N[C@@H](Cc2ccccc2)C(=O)NC2CCCC2)nc(NCCc2ccc(F)cc2)n1.O=C(O)C(F)(F)F,21%
